In PubChem BioAssay AID686979 (National Center for Advancing Translational Sciences (NCATS), 2013):
About 50,000 (12%) of roughly 420,000 compounds were called active. Entries that show only a call come without a potency. Roughly 26% stayed inconclusive and do not appear here. This excerpt belongs to a sample that is enriched for actives. Unmarked numbers belong to inactive results. Calls come from the whole dose curve; as a rule, active = well fitted inhibition curve with a large enough effect; inconclusive = small, poorly fitted or top-dose-only effect; inactive = flat fitted curve, though single readings scatter. Where a SMILES comes first, the peptide text is derived from it. [ ]: non-standard residue; d: D form. The star is where a group is joined. ξ: configuration not given here. Cbz = O=C(OCc1ccccc1)*; ξL = CC(C)CC(N)C(=O)O; ξP = O=C(O)C1CCCN1

Assay: qHTS for Inhibitors of human tyrosyl-DNA phosphodiesterase 1 (TDP1): qHTS in cells in presence of CPT; note: nearly all actives have a fitted effect of over 55% in size
Settings: chicken DT40 Tdp1-/-;hTDP1 cells + 20 nM CPT, ATP luminescence, 48 h; series mostly up to 46.2 µM
Outline: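 Cell growth measured by CellTiter-Glo luminescence after a minimum 48 h, 37 C compound exposure with 20 nM CPT in Tdp1-knockout DT40 cells stably expressing hTDP1, seeded 400/well; qHTS titration format.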
Potency is the fitted concentration of half-maximal effect.

Structure (SMILES) | Potency | activity change, negative = growth inhibition
COc1ccccc1C(=O)NC(=S)Nc1ccccc1N1CCCCC1 | inactive | 
O=C(COC(=O)c1cncc(Br)c1)Nc1ccc(S(=O)(=O)N2CCOCC2)cc1 | inactive | 
Cc1cc(C(=O)NNC(=S)NC(C)c2ccccc2)cs1 (stereo not drawn) | 23.1 µM (active) | 
C[C@H](NS(=O)(=O)c1ccc(Cl)cc1)C(=O)OCC(=O)N1CCOCC1 | inactive | 
Cc1ccccc1N1CCN(C2CCCN(C(=O)c3ocnc3C)C2)CC1 (stereo not drawn) | inactive | 
Cc1ccc(C)c(NC(=O)C(c2ccccc2)N2CCN(CC(=O)NC3CC3)CC2)c1 (stereo not drawn) | inactive | 
Cc1ccc(-c2nnn(CC(=O)N(Cc3ccco3)C(C(=O)NC(C)(C)C)c3ccncc3)n2)o1 (stereo not drawn) | inactive | 
Cc1oc(-c2ccccc2F)nc1CN1CCC(C(=O)NCCc2ccc(Cl)cc2)CC1 | 13 µM (active) | 
CN(C)C(CNC(=O)c1ccc(S(=O)(=O)NCc2ccco2)cc1)c1ccccc1 (stereo not drawn) | inactive | 
Cc1ccc(/C=C2\CCn3c2nc2cc(C(=O)O)ccc2c3=O)c(C)c1 | inactive | 
COc1cc(SC#N)ccc1N=Cc1c(C)[nH]n(-c2ccc(C)cc2)c1=O | 2.59 µM (active) | 
CCCS(=O)(=O)NC(=O)C1(C)CCN(C(=O)c2sccc2C)C1 (stereo not drawn) | inactive | 
CCCCc1ccc(S(=O)(=O)NC(=O)C2(C)CCN2C(=O)c2c(C)noc2C)cc1 (stereo not drawn) | inactive | 
CN(C)c1ccc2c(=O)[nH][nH]c(=O)c2c1 | inactive | 
Cc1cc(C(=O)Cn2cnc3cc([N+](=O)[O-])ccc3c2=O)c(C)n1CC1CCCO1 (stereo not drawn) | 14.6 µM (active) | 
COc1ccccc1CNc1nc(Nc2ccccc2Cl)c2sccc2n1 | 9.2 µM (active) | 
CC(C)(C)NC(=O)NC(=O)COC(=O)Cc1ccc(Cl)cc1Cl | inactive | 
CCCC(=O)Nc1ccc2oc(-c3ccc(O)c(Br)c3)nc2c1 | inactive | 
CC(C)CC(NC(=O)C1CCCN1C(=O)[C@@H](C)NC(=O)OCc1ccccc1)C(=O)NCC(N)=O (stereo partly drawn) (Cbz-[dA][ξP][ξL]G-NH2) | inactive | 
CC(=O)Nc1cc(C(=O)N2CCc3c(Cl)cccc3C2)cc2ncn(CCc3ccccn3)c12 |  | -10.1% [at 9.04 µM]
CCc1nnc(NC(=O)/C=C/c2ccc(C)o2)s1 | inactive | 
Cc1cn(C2CC(O)C(CO)O2)c(=O)n(CCCc2ccccc2)c1=O (stereo not drawn) | inactive | 
Cc1cc(C(=O)CC#N)c(C)n1-c1c(C)n(C)n(-c2ccccc2)c1=O | inactive | 
CC(=O)Nc1c(C)nn(-c2ccccc2)c1N1CCC(C(=O)Nc2cc(Cl)ccc2C)CC1 | inactive | 
C/C(=N/NC(=O)C1COc2ccccc2O1)c1ccco1 (stereo not drawn) | inactive | 

Structure (SMILES) | Potency | activity change, negative = growth inhibition
Cc1ccccc1N(C(=O)Cc1cccs1)C(C(=O)NC1CCCCC1)c1cn(C)nc1C (stereo not drawn) | inactive | 
COc1ccc(N=Nc2c(-c3ccc(OC)cc3)[nH]oc2=O)cc1 | inactive | 
CCn1c(/C=C/Nc2ccccc2)[n+](CC)c2ccc(C(=O)OCC(F)(F)F)cc21 | 25.9 µM (active) | 
NC(=O)C1CCN(C(=O)c2cn(-c3ccccc3)nc2-c2cccnc2)CC1 | inactive | 
COc1ccc(NC(=O)CN(C)C(=O)c2cccc(S(=O)(=O)N3CCN(c4ccccc4)CC3)c2)cc1 | 18.4 µM (active) | 
O=C1NC[C@@H](c2ccccc2)OC(=O)[C@H](Cc2ccc(F)cc2)CC/C=C/C[C@H]1CC(=O)N(CCO)Cc1ccccc1 | 16.4 µM (active) | 
CCc1cc(=O)oc2cc(C)cc(OCC(=O)N3CCC[C@@H]3C(=O)O)c12 | inactive | 
COc1ccccc1C(=O)NC(=S)Nc1ccc(N2CCOCC2)cc1 | inactive | 
CN(Cc1cc2cc(F)ccc2[nH]1)Cc1nc(-c2cnccn2)no1 | inactive | 
CN(Cc1ccccc1)c1ncnc2onc(-c3ccc(F)cc3)c12 | 23.1 µM (active) | 
NC(=O)c1ccsc1NC(=O)COC(=O)COc1ccc(C=O)cc1 | inactive | 
CN(C(=O)CC1C(=O)NCCN1Cc1ccc2ccccc2c1)C1CCOCC1 (stereo not drawn) | inactive | 
O=c1c(/C=N/O)coc2ccc(Cl)cc12 | inactive | 
Cc1cccc(N2CCN(C(=O)COCc3cc(-c4ccc5c(c4)OCO5)on3)CC2)c1C | inactive | 
COc1ccc(-c2nc(CS(=O)CC(=O)N3CCc4ccccc4C3)c(C)o2)cc1 (stereo not drawn) | 16.4 µM (active) | 
COc1ccccc1CNCc1cccs1 | inactive | 
COc1ccc(CCNC(=O)c2cnc(Cl)c(Cl)c2)cc1 | inactive | 
Fc1ccc(-c2csc(-c3ccc(C4SCCS4)cc3)n2)cc1F | inactive | 
CSc1nnc(NC(=O)c2nc(S(=O)(=O)Cc3ccc(C)cc3)ncc2Cl)s1 | 6.51 µM (active) | 
O=C(CCc1nc2ccccc2c(=O)[nH]1)OCC(=O)c1cccc(Cl)c1 | inactive | 
Cc1ccnc(NC(=O)C2CCN(S(=O)(=O)c3c(C)c(C)cc(C)c3C)CC2)c1 | inactive | 
CCOc1ccc(NC(=O)CCC(=O)N/N=C/c2ccc([N+](=O)[O-])s2)cc1 | 10.3 µM (active) | 
COCCn1c(N)c(N(Cc2ccccc2)C(=O)C2CCCCC2)c(=O)[nH]c1=O | inactive | 
Cn1cccc1-c1nc2ccccc2n1C | inactive | 
Brc1ccccc1/C=N/Nc1nc2ccccc2o1 | inactive | 

Structure (SMILES) | Potency | activity change, negative = growth inhibition
COc1cccc(C(O)Cc2nc3ccccc3n2C)c1OC (stereo not drawn) | inactive | 
Cc1cccc(CNS(=O)(=O)c2ccc(-c3cnc(C4CC4)o3)cc2)c1 | 16.4 µM (active) | 
CC1(C)CC(=O)C=C(c2cccc3c2Oc2ccccc2S3)C1 | inactive | 
O=C(NCCc1cccc(F)c1)C1CC(O)CN1C(=O)Nc1ccccc1 (stereo not drawn) | inactive | 
COc1ccc(NC(=O)c2ccccc2CC[N+](=O)[O-])cc1 | inactive | 
COc1ccc(-c2nc(SCC(=O)N3CCOCC3)n[nH]2)cc1 | inactive | 
CN(Cc1ccccc1)C(=O)c1cn(C)c2ccc(S(=O)(=O)N3CCCCC3)cc2c1=O | inactive | 
Cc1cc(N=Nc2ccc3ccccc3c2)ccc1O | inactive | 
Cc1ccc2nc(CNC(=O)c3ccccc3)[nH]c2c1 | inactive | 
Cc1ccccc1NC(=O)Cc1nnc(SCC(=O)N2CCN(c3ccccc3)CC2)n1C | inactive | 
CCCCSc1[nH]c(=O)c(C(=O)OCC)cc1C#N | inactive | 
Cc1nn(C(C)(C)C)c(OC(=O)CC(C)C)c1S(=O)(=O)c1ccccc1 | inactive | 
COC(=O)c1ccc(C)c(NC(=O)C2CC(=O)N(C3CCCC(C)C3C)C2)c1 (stereo not drawn) | inactive | 
O=C(OC1CCCCC1=O)c1cccc(S(=O)(=O)NCc2ccccc2)c1 (stereo not drawn) | inactive | 
O=C(NC1CCCCC1)c1cc([N+](=O)[O-])ccc1N1CCOCC1 | inactive | 
O=C(Nc1ccc(-n2cccn2)cc1)C1CCN(Cc2ccsc2)CC1 | inactive | 
Cn1cnc(S(=O)(=O)Nc2ccc3c(c2)OCCO3)c1 | inactive | 
CCCOc1ccccc1C1CC(=O)Nc2cc3c(cc21)OCO3 (stereo not drawn) | 2.31 µM (active) | 
CCCCN(CC)CCCNC(=O)c1ccc(CSc2nc3ccncc3[nH]2)cc1 | inactive | 
O=C1Cc2cc(S(=O)(=O)Nc3ccc(OC(F)(F)F)cc3)cc3c2N1CCC3 | 9.2 µM (active) | 
O=C(CCN1CCCO1)N1CCCC(N2CCN(c3cccc(C(F)(F)F)c3)CC2)C1 (stereo not drawn) | inactive | 
CCSc1nnc(NC(=O)c2cc(=O)c3cc(C)c(C)cc3o2)s1 | inactive | 
Cn1c(=N)n(CC(O)c2cccs2)c2ccccc21 (stereo not drawn) | inactive | 
COc1cccc(-c2cc3nc(NCc4ccccc4OC)n(C)c(=O)c3s2)c1 | 13 µM (active) | 
O=C(COc1ccc(Cl)cc1)Nc1ccc(-c2nc3cc(Cl)ccc3o2)c(O)c1 | inactive | 

Structure (SMILES) | Potency | activity change, negative = growth inhibition
Cc1ccc(C)c(N2CCN(CCCNC(=O)Nc3ccc(Cl)cc3)CC2)c1 | 7.31 µM (active) | 
CN(C)CCNC(=O)c1ccc(Cl)c2cc3ccccc3nc12 | 0.164 µM (active) | 
COc1ccc(/C=C(/NC(=O)c2ccccc2)C(=O)Nc2cccc(C(=O)O)c2)cc1 | inactive | 
O=C(NNC1=NCCC1)c1cccc(S(=O)(=O)N2CCCCC2)c1 | inactive | 
CCCCC(=O)N/N=C(\C)CC(=O)Nc1cc(Cl)ccc1OC | inactive | 
NCCCCC(C(=O)O)N(C(=O)OCc1ccccc1)C(=O)OCc1ccccc1 (stereo not drawn) | inactive | 
CC(C)N(c1ccccc1)c1ncnc(NCCC(=O)O)c1[N+](=O)[O-] | inactive | 
Cc1ccc(C2SCC(=O)N2c2ccccc2)cc1 (stereo not drawn) | inactive | 
COCC(C)n1c(SCc2ccc(C(=O)OC)o2)nc2ccccc2c1=O (stereo not drawn) | 7.31 µM (active) | 
O=C(C1CCC1)N1CCN(S(=O)(=O)c2ccc([N+](=O)[O-])cc2)CC1 | inactive | 
CCOc1ccc(CCNC(=O)CN(c2ccc(C)cc2)S(=O)(=O)N(C)C)cc1OCC | inactive | 
COc1ccc(C(F)(F)F)cc1N/C=C\c1nnnn1-c1ccc(C)cc1 | inactive | 
CCCOc1ccc(C(=O)CCC(=O)OC(C)C(=O)Nc2ccc(NC(C)=O)cc2)cc1 (stereo not drawn) | inactive | 
CCOC(=O)c1cccc(NS(=O)(=O)c2cc(-c3cnc(C)o3)ccc2OC)c1 | 10.3 µM (active) | 
COc1ccc(-c2nnc(SCC(=O)Nc3ccccc3C)o2)cc1OC | inactive | 
Cc1ccc(N2C(=O)C3C4C=CC(CC4)C3C2=O)cc1Br (stereo not drawn) | inactive | 
CCN(CC)S(=O)(=O)c1ccc2[nH]c(=O)cc(C(=O)N(C)C3CCS(=O)(=O)C3)c2c1 (stereo not drawn) | inactive | 
Cc1c(Cl)cnc(NC(=O)COC(=O)C2CCCC2)c1Cl | inactive | 
CC(C)CN1C(=O)CN(S(C)(=O)=O)CC1(C)C(=O)NCc1ccccc1 (stereo not drawn) | inactive | 
Cc1ccc(S(=O)(=O)N2CCN(C(=O)c3ccc(-n4cncn4)c([N+](=O)[O-])c3)CC2)cc1 | inactive | 
CCOc1ccc(C(CC(=O)O)NC(=O)C23CC4CC(CC(C4)C2)C3)cc1OC (stereo not drawn) | inactive | 
CCOC(=O)c1c(NC(=O)CNC2CCCc3ccccc32)sc(C(N)=O)c1C (stereo not drawn) | 23.1 µM (active) | 
CN(Cc1ccc(CNC[C@H]2O[C@@H](n3cnc4c(N)ncnc43)[C@H](O)[C@@H]2O)o1)S(C)(=O)=O | inactive | 
